Source: PubChem (several laboratories)
HDAC3 inhib = HDAC3 deacetylase inhibitors, primary screen, biochemical, fluorescence, cell-free homogeneous | Histone deacetylase 3 (Homo sapiens), O15379 | recombinant HDAC3, fluorogenic peptide/trypsin coupled | inhibition, % at 8.3 µM | 320,000 tested, 0.15% active | AID 2718, 2010; in the data active = inhibition above about 26%, passing the limit was not always enough
TMEM16A inh = TMEM16A chloride channel inhibitors, primary screen, cell-based, HTS; HEK293 TMEM16A/YFP iodide influx fluorescence, ionomycin; 310,000 tested, 1.2% active; Anoctamin-1 (Mus musculus), Q8BHY3; normalized B-score (activity score, 25-100; higher = stronger inhibition) at 10 µM;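 active = ratio plate-corrected score three or more library SD toward inhibition, starting fluorescence score within five deviations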;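 note: score derived from kinetic fluorescence span divided by baseline fluorescence per well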
PHOSPHO1 inh = PubChem AID 1565. Phosphoethanolamine/phosphocholine phosphatase (Homo sapiens), Q8TCT1. recombinant PHOSPHO1, absorbance phosphatase assay. inhibition, % at 13.3 µM. 290,000 tested, 1.1% active; in the data active = inhibition above about 60%
CHT inh = inhibitors of human choline transporter CHT. CHT-expressing cells, membrane potential dye, choline response; hits give low values. B-score at 10 µM. 310,000 tested, 0.86% active. High affinity choline transporter 1 (Homo sapiens), Q9GZV3. AID 488975, 2010;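 active = B-score over 3 SD under the library average, and starting fluorescence ratio not unusually high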;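 note: choline stimulus applied at its EC90 after an EC20 pre-addition; B-score computed on integrated fluorescence ratio after choline addition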
Target sequence (Q9GZV3 whole entry, looked up): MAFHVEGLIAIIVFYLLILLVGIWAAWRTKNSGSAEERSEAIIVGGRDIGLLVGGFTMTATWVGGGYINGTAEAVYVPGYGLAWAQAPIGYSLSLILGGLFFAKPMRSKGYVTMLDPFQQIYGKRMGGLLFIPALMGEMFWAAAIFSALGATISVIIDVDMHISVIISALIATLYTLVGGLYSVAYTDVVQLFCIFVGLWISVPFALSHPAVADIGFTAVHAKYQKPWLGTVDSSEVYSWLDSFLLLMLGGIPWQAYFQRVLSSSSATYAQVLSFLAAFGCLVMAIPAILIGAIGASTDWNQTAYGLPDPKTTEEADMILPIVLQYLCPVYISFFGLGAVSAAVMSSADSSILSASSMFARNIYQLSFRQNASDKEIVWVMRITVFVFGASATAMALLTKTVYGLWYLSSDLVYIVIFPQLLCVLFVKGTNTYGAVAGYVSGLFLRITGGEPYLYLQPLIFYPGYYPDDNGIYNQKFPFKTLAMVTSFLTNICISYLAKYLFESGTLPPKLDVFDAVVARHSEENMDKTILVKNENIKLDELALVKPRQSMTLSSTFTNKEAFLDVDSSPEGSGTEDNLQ
CHT allo act = CHT positive allosteric modulators, primary screen, cell-based, membrane potential dye, choline EC20; High affinity choline transporter 1 (Homo sapiens), Q9GZV3; 310,000 tested, 0.49% active; CHT-expressing cells; hits give high values; LV-AA mutant CHT in HEK293 cells; B-score at 10 µM;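 active = initial fluorescence not abnormally high and integrated response B-score, plate-corrected, over 3 SD above library mean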
ANO1 activ = TMEM16A chloride channel activators or potentiators, primary screen, cell-based, HTS. Anoctamin-1 (Mus musculus), Q8BHY3. HEK293 TMEM16A/YFP-H148Q/I152L, iodide quench fluorescence; hits give low values. B-score at 10 µM. 340,000 tested, 0.3% active. AID 623877, 2012;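 active = fluorescence-ratio B-score plate-corrected deviation score at least 3 library SD below zero, with starting fluorescence score within 5 deviations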;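 note: channel opened by trigger with iodide after compound preincubation; score built on the fluorescence ratio of max minus min over baseline; more negative score means more quench and so TMEM16A activation or potentiation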
TMEM16A reconf = TMEM16A chloride channel inhibitors, confirmation, cell-based, re-confirmation; HEK293 TMEM16A/YFP-H148Q, iodide quench fluorescence; ionomycin added to raise cell calcium; shares compounds with TMEM16A inh; 2,300 tested, 39% active; AID 652189, 2013; inhibition, % at 10 µM;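 active = mean duplicate percent inhibition, scaled so buffer wells are 0 and the reference blocker 100, over three buffer SD above buffer mean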
HEK293 Ca mobil = calcium mobilization in TMEM16A/YFP HEK293 cells, confirmation, counter-screen for TMEM16A inhibitor project; calcium response (% of ionomycin), % at 10 µM; shares compounds with TMEM16A inh; Fluo4 calcium mobilization; 2,300 tested, 2% active;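 active = duplicate-averaged calcium signal over 20% of the ionomycin maximum, relative to buffer baseline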;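 note: each well's signal is peak minus trough fluorescence divided by its pre-addition baseline; 0% = buffer wells and 100% = ionomycin wells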
Parental YFP cnt = iodide YFP quench changes in parental YFP-HEK293, counter-screen for TMEM16A inhibitor project, cell-based; shares compounds with TMEM16A inh; ionomycin; YFP ratio F(max-min)/F0 at 10 µM; 2,300 tested, under 10 active; AID 652233, 2013;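 active = yellow fluorescent protein signal ratio exceeding the buffer control mean by over 5 SD of those controls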;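 note: ratio is mean of duplicate wells from kinetic YFP trace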
ClC-1 inh = ClC-1 chloride channel inhibition, selectivity assay for TMEM16A inhibitor project, cell-based, voltage-dependent ClC-1; shares compounds with TMEM16A inh; 2,300 tested, under 10 active; AID 652236, 2013; CHO ClC-1-YFP, iodide influx fluorescence quench; iodide control reads 0, buffer control 100; ratio percent, % at 10 µM;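 active = duplicate-mean ratio percent above the mean of iodide-only control wells, which defines zero, plus 5 of their SD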;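 note: higher percent means stronger block of ClC-1 iodide influx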
Numbers without * were called inactive. Only some compounds are listed: those with a hit (about 3.2% of all), similar ones and a draw of the others.

For Cc1ccc(C(=O)N2CCCC(C(=O)c3ccc(Oc4ccccc4)cc3)C2)cn1 (centres undefined) the results were HDAC3 inhib -6.2, TMEM16A inh 100*, PHOSPHO1 inh 48.2, CHT inh inactive, CHT allo act inactive, ANO1 activ inactive, TMEM16A reconf 29.0%*, HEK293 Ca mobil inactive, Parental YFP cnt -0.89 and ClC-1 inh -10.5.
O=C(Cc1ccc(Cl)cc1)c1c[nH]c(C(=O)NCc2cccnc2)c1 was read as HDAC3 inhib -4.3, TMEM16A inh inactive, PHOSPHO1 inh 16.3, CHT inh inactive, CHT allo act inactive and ANO1 activ inactive.
For CC(C)OCCCNc1nc(-c2ccccc2)nc2ccccc12 the results were HDAC3 inhib 1.2, TMEM16A inh inactive, CHT inh inactive, CHT allo act inactive and ANO1 activ inactive.
`CC(C)(C)NC(=O)NC(=O)CN1CCN(c2ccccc2)CC1` gave HDAC3 inhib 8.2, TMEM16A inh inactive, PHOSPHO1 inh -4.0, CHT inh inactive, CHT allo act inactive and ANO1 activ inactive.
Screening Cc1nc(NCc2ccc3c(c2)OCO3)c2oc3ccccc3c2n1 returned HDAC3 inhib 16.0, TMEM16A inh 25*, PHOSPHO1 inh -7.3, CHT inh inactive, CHT allo act inactive, ANO1 activ inactive, TMEM16A reconf inactive, HEK293 Ca mobil inactive, Parental YFP cnt -1.17 and ClC-1 inh -4.0.
CC(C)(C)NC(=O)COC(=O)c1snc(C(=O)NC2CCCCC2)c1N was read as HDAC3 inhib -8.2, TMEM16A inh 100*, PHOSPHO1 inh 10.4, CHT inh inactive, CHT allo act inactive, ANO1 activ inactive, TMEM16A reconf inactive, HEK293 Ca mobil inactive, Parental YFP cnt -0.988 and ClC-1 inh -20.5.
For CCN1C(=O)C(CC(=O)Nc2c(C)cccc2C)SC1=Nc1ccc(S(N)(=O)=O)cc1 (centres undefined) the results were HDAC3 inhib 8.0, TMEM16A inh inactive, PHOSPHO1 inh 1.7, CHT inh inactive, CHT allo act inactive and ANO1 activ inactive.
For O=C(COc1ccc(Br)cc1)c1ccc2c(c1)CCCC2 the results were HDAC3 inhib -2.9, TMEM16A inh 25*, PHOSPHO1 inh 16.2, CHT inh inactive, CHT allo act inactive, ANO1 activ inactive, TMEM16A reconf inactive, HEK293 Ca mobil inactive, Parental YFP cnt -0.919 and ClC-1 inh -16.5.
For Cc1cc(C(=O)CSc2nnc(-c3ccc(Cl)cc3)n2C)c(C)n1CC1CCCO1 (centres undefined) the results were HDAC3 inhib -5.1, TMEM16A inh inactive, PHOSPHO1 inh -81.8, CHT inh inactive, CHT allo act inactive and ANO1 activ inactive.
Screening CCOC(=O)C1(CCOc2ccccc2)CCN(Cc2cccs2)CC1 returned HDAC3 inhib -2.0, TMEM16A inh inactive, PHOSPHO1 inh -7.4, CHT inh inactive, CHT allo act inactive and ANO1 activ inactive.
`COc1cc(S(=O)(=O)Nc2cccc3cn[nH]c23)c(OC)cc1C` gave HDAC3 inhib 4.6, TMEM16A inh inactive, PHOSPHO1 inh -36.3, CHT inh inactive, CHT allo act inactive and ANO1 activ inactive.
For CC(=O)c1ccc(NC(=O)N2CCN(c3ccc(C)cc3)C(C)C2)cc1 (centres undefined) the results were HDAC3 inhib 7.7, TMEM16A inh 25*, PHOSPHO1 inh 26.9, CHT inh inactive, CHT allo act inactive, ANO1 activ inactive, TMEM16A reconf inactive, HEK293 Ca mobil inactive, Parental YFP cnt -0.875 and ClC-1 inh -4.5.
OCCNc1nc(Nc2ccc(Br)cc2)nc2ccccc12 was read as HDAC3 inhib -1.4, TMEM16A inh 25*, PHOSPHO1 inh -25.8, CHT inh inactive, CHT allo act inactive, TMEM16A reconf 22.5%*, HEK293 Ca mobil inactive, Parental YFP cnt -1.38 and ClC-1 inh -7.5.
`CC(C(=O)OCC(=O)Nc1cccc(S(=O)(=O)N2CCOCC2)c1)N1C(=O)c2ccccc2C1=O` (centres undefined) gave HDAC3 inhib 3.8, TMEM16A inh inactive, PHOSPHO1 inh -11.2, CHT inh inactive, CHT allo act inactive and ANO1 activ inactive.
CCCC1=NN2C(=N)/C(=C\c3cc(C)n(Cc4ccccc4)c3C)C(=O)N=C2S1 was read as HDAC3 inhib -1.2, TMEM16A inh inactive, PHOSPHO1 inh 46.5, CHT inh inactive, CHT allo act inactive and ANO1 activ inactive.
For NC(=O)c1ccsc1NC(=O)COc1ccccc1 the results were HDAC3 inhib 1.7, TMEM16A inh 25*, PHOSPHO1 inh 14.0, CHT inh inactive, CHT allo act inactive, ANO1 activ inactive, TMEM16A reconf inactive, HEK293 Ca mobil inactive, Parental YFP cnt -0.898 and ClC-1 inh -9.0.
O=C(CCc1nc2ccccc2n1-c1ccccc1)NCCO was read as HDAC3 inhib -0.3, TMEM16A inh inactive, PHOSPHO1 inh 6.3, CHT inh inactive, CHT allo act inactive and ANO1 activ inactive.
For O=C(NNC(=S)Nc1ccc(Cl)c(Cl)c1)c1cccc([N+](=O)[O-])c1 the results were HDAC3 inhib 11.2, TMEM16A inh 100*, PHOSPHO1 inh -25.3, CHT inh inactive, CHT allo act inactive, ANO1 activ inactive, TMEM16A reconf 78.5%*, HEK293 Ca mobil inactive, Parental YFP cnt -0.847 and ClC-1 inh -13.5.
Screening COc1ccccc1NS(=O)(=O)c1ccc(C(=O)NCc2ccco2)cc1 returned HDAC3 inhib -3.0 and ANO1 activ inactive.
